PubChem BioAssay (NCATS)
“And” between values parts separate entries of the source, which are not always exact repeats. Equal values may be shown once. Results filed as inconclusive are left out. Entries that show only a call come without a potency. The source made the active and inactive calls. The call rests on the fitted dose curve. Square brackets hold non-standard residues; d marks the D form. Peptide text beside a SMILES is read from it. * marks the point of attachment. Sta = CC(C)C[C@H](N)[C@@H](O)CC(=O)O; Isovaleryl = CC(C)CC(=O)*

What was measured:
[1] = Cytotoxicity counterscreen for inhibitors of SARS-CoV-2 cell entry (AID 1645845); further: nearly all actives have a fitted effect of over 50% in size
Method in brief: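 HEK293-ACE2 cells (Expi293F stably expressing human ACE2) seeded overnight, then compound for 1 h plus 48 h at 37C. Viability as ATP content by luminescence; normalized to wells with cells and media-only wells.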

[2] = Primary qHTS to identify inhibitors of SARS-CoV-2 cell entry (AID 1645846); settings: activity change, negative = inhibition: at 57.1 µM (top of the series) unless noted; further: nearly all actives have a fitted effect of over 45% in size
Method in brief: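 Luminescence readout (Bright-Glo luciferase) 48 h after pseudoparticle addition. HEK293-ACE2 cells, 1500/well; compound pre-incubation 1 h; Normalized to spike PP and bald PP.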
Potency means the concentration at half of the fitted maximal effect.

SMILES | Potency [1] | activity change, negative = inhibition [2] | Potency [2]
CC(C)CC(=O)N[C@H](C(=O)N[C@H](C(=O)N[C@@H](CC(C)C)[C@@H](O)CC(=O)N[C@@H](C)C(=O)N[C@@H](CC(C)C)[C@@H](O)CC(=O)O)C(C)C)C(C)C (Isovaleryl-VV[Sta]A[Sta]-OH) | inactive | -12.9% | 
CN1CCN(c2cc3c(cc2F)c(=O)c(C(=O)O)cn3-c2ccc(F)cc2)CC1 | inactive |  | inactive
CCOC(=O)[C@H](CCc1ccccc1)N[C@@H](C)C(=O)N1C(=O)N(C)C[C@H]1C(=O)O | inactive | -10.6% | 
CC(C)(C)CC(=O)OCC(=O)[C@@]1(O)CC[C@H]2[C@@H]3CCC4=CC(=O)C=C[C@]4(C)[C@H]3[C@@H](O)C[C@@]21C | inactive |  | inactive
CSc1ccc(C(=O)c2[nH]c(=O)[nH]c2C)cc1 | inactive |  | inactive
CCN(CC)CC(=O)Nc1c(C)cccc1C | inactive |  | inactive
NS(=O)(=O)c1cc(C(=O)O)c(NCc2ccco2)cc1Cl | inactive |  | inactive
O=C1c2cccc(O)c2C(=O)c2c(O)cccc21 | inactive |  | inactive
CCCCCCCCCCCCCCCC[N+](C)(C)Cc1ccccc1 | 22.4 µM (active) |  | 17.8 µM (active)
COC(=O)C1=C(C)NC(C)=C(C(=O)OC)C1c1ccccc1[N+](=O)[O-] | inactive | -30.6% | 
C[C@H](N)C(=O)N[C@@H](C)C(=O)NC1[C@H]2CN(c3nc4c(cc3F)c(=O)c(C(=O)O)cn4-c3ccc(F)cc3F)C[C@@H]12 (stereo partly specified) | inactive | -23% | 
Cc1cccc(C)c1NC(=O)C(C)N (stereo unspecified) | inactive | 4.4% | 
C[N+](C)(C)CCOC(=O)CCC(=O)OCC[N+](C)(C)C | inactive |  | inactive
CCOc1cc(N)c(Cl)cc1C(=O)NCC1CN(Cc2ccc(F)cc2)CCO1 (stereo unspecified) | inactive |  | inactive
Cc1cc(C)c(/C=C2\C(=O)Nc3ccccc32)[nH]1 | inactive | -6.25% | 
Cc1ccc(O)cc1 | inactive | -24.6% | 
Cc1cc(O)c(C(C)C)cc1Cl | inactive |  | inactive
O=C(O)COC(=O)Cc1ccccc1Nc1c(Cl)cccc1Cl | inactive |  | inactive
NCC1CCC(C(=O)Oc2ccc(CCC(=O)O)cc2)CC1 (stereo unspecified) | inactive |  | inactive
NS(=O)(=O)c1cc2c(cc1Cl)NC(C1CC3C=CC1C3)NS2(=O)=O (stereo unspecified) | inactive |  | inactive
C[C@@H]1C[C@H]2[C@@H]3CCC4=CC(=O)C=C[C@]4(C)[C@@]3(Cl)[C@@H](O)C[C@]2(C)[C@@]1(OC(=O)c1ccco1)C(=O)CCl | inactive | -22.6% | 
C[C@H]1C[C@H]2[C@@H]3CCC4=CC(=O)C=C[C@]4(C)[C@@]3(Cl)[C@@H](O)C[C@]2(C)[C@@]1(O)C(=O)CO | inactive |  | inactive

SMILES | Potency [1] | activity change, negative = inhibition [2] | Potency [2]
O=C1OC2(c3ccc(O)cc3Oc3cc(O)ccc32)c2ccccc21 | inactive |  | inactive
CCCCCCCCCCCCOCCOCCOCCOCCOCCOCCOCCOCCOCCO | 11.2 µM (active) |  | 11.2 µM (active)
NC(N)=N/N=C/c1c(Cl)cccc1Cl | inactive | -25.8% | 
NS(=O)(=O)c1cc2c(cc1Cl)CN(C1CCCCC1)C2=O | inactive |  | inactive
O=C(O)CCNC(=O)c1ccccc1 | inactive |  | inactive
NC(=O)CCCCC1CCSS1 (stereo unspecified) | inactive |  | inactive
CN(Cc1ccc(C(C)(C)C)cc1)Cc1cccc2ccccc12 | inactive | 2.25% | 
C/C(=N/NC(=O)c1ccncc1)C(=O)O | inactive | -2.02% | 
CC(=O)[C@@]1(O)CC[C@H]2[C@@H]3C[C@H](C)C4=CC(=O)CC[C@]4(C)[C@H]3CC[C@@]21C | inactive |  | inactive
CC(=O)OCC(=O)[C@@]1(O)CC[C@H]2[C@@H]3CCC4=CC(=O)C=C[C@]4(C)[C@H]3[C@@H](O)C[C@@]21C | inactive |  | inactive
CC(CNC1CCCCC1)OC(=O)c1ccccc1 (stereo unspecified) | inactive |  | inactive
CN(C)CCCOC1(Cc2ccccc2)CCCCCC1 | inactive | -0.0488% | 
CC1(C)[C@@H](OC(=O)CCC(=O)O)CC[C@]2(C)[C@H]3C(=O)C=C4[C@@H]5C[C@@](C)(C(=O)O)CC[C@]5(C)CC[C@@]4(C)[C@]3(C)CC[C@@H]12 | inactive |  | inactive
CCOC(=O)OCC/C(SC(=O)OCC)=C(\C)N(C=O)Cc1cnc(C)nc1N | inactive |  | inactive
O=C(O)c1ccc(OCCCOc2ccc(C(=O)O)cc2)cc1 | inactive | -2.21% | 
CC(=O)Oc1ccc2c(c1)CC[C@@H]1[C@@H]2CC[C@]2(C)[C@@H](O)CC[C@@H]12 | inactive | -11% | 
CCOC(=O)c1cc(=O)c2c(OCC(COc3cccc4oc(C(=O)OCC)cc(=O)c34)OC(=O)[C@@H](N)CCCCN)cccc2o1 | inactive |  | inactive
CCC(=O)Oc1ccc2c(c1)CC[C@@H]1[C@@H]2CC[C@@]2(C)[C@H]1C[C@@H](OC(=O)CC)[C@@H]2OC(=O)CC | inactive |  | inactive
NC(=O)CC[C@@H](N)C(=O)O | inactive | -8.52% | 
CCOC(=O)Nc1ccc(NCc2ccc(F)cc2)nc1N | inactive | -22.5% | 
Cn1cnc2c1c(=O)[nH]c(=O)n2C | inactive |  | inactive
CCC1Nc2cc(Cl)c(S(N)(=O)=O)cc2S(=O)(=O)N1 (stereo unspecified) | inactive |  | inactive

SMILES | Potency [1] | activity change, negative = inhibition [2] | Potency [2]
C[N+](C)(C)CCCCCCCCCC[N+](C)(C)C | inactive | -5.17% | 
CCOc1ccccc1C(N)=O | inactive |  | inactive
CN(C)CCOC(c1ccccc1)c1ccccc1 | inactive | -13.9% | 
CCC(C(=O)OCCN1CCOC(c2ccccc2)C1C)c1ccccc1 (stereo unspecified) | inactive | -21.8% | 
Brc1c(NC2=NCCN2)ccc2nccnc12 | inactive |  | inactive
C[C@H]1COc2c(C3(N)CC3)c(F)cc3c(=O)c(C(=O)O)cn1c23 | inactive | -12.8% | 
CCCCCC1Nc2cc(C(F)(F)F)c(S(N)(=O)=O)cc2S(=O)(=O)N1 (stereo unspecified) | inactive |  | inactive
COc1ccc2c(c1)C(=O)N(CCc1ccc(S(=O)(=O)NC(=O)NC3CCCCC3)cc1)C(=O)C2(C)C | inactive |  | inactive
C#C[C@]1(O)CC[C@H]2[C@@H]3CCC4=CC(=O)CC[C@@H]4[C@H]3CC[C@@]21C | inactive | 3.31% | 
O=C(OCC(O)CO)c1ccccc1Nc1ccnc2c(C(F)(F)F)cccc12 (stereo unspecified) | inactive |  | inactive
CN1[C@@H]2CC[C@H]1CC(NC(=O)n1c(=O)[nH]c3ccccc31)C2 (stereo partly specified) | inactive |  | inactive
C#C[C@]1(OC(C)=O)CC[C@H]2[C@@H]3CCC4=C/C(=N/O)CC[C@@H]4[C@H]3CC[C@@]21CC | inactive | -15.4% | 
CCCCNc1ccc(C(=O)OCCN(C)C)cc1 | inactive |  | inactive
CC[N+](CC)(CC(=O)Nc1c(C)cccc1C)Cc1ccccc1 | inactive |  | inactive
CC(C)NCC(O)COc1ccc(COCCOC(C)C)cc1 (stereo unspecified) | inactive |  | inactive
Cn1c(=O)c2c(ncn2CC2OCCO2)n(C)c1=O | inactive | -5.86% | 
CC(C)COCC(CN(Cc1ccccc1)c1ccccc1)N1CCCC1 (stereo unspecified) | inactive |  | 14.1 µM (active)
CCCCCCCCCCCCCCCCCCOCC(O)CO (stereo unspecified) | inactive | 2.2% | 
Nc1ccn(C2CO[C@H](CO)O2)c(=O)n1 (stereo partly specified) | inactive |  | inactive
CCC(=O)c1ccc(O)cc1 | inactive |  | inactive
O=C(CCCN1CCN(c2ccccn2)CC1)c1ccc(F)cc1 | inactive | -24.8% | 
CC(C(=O)O)c1ccc(CC2CCCC2=O)cc1 (stereo unspecified) | inactive |  | inactive

SMILES | Potency [1] | activity change, negative = inhibition [2] | Potency [2]
CC(C)NCCCC1(C(N)=O)c2ccccc2-c2ccccc21 | inactive |  | inactive
CCCc1ncc(C[n+]2ccccc2C)c(N)n1 | inactive | 0.0229% | 
O=C(O)CCC(=O)Nc1ccc(S(=O)(=O)Nc2nccs2)cc1 | inactive |  | inactive
Cc1c(C(=O)NN2CCCCC2)nn(-c2ccc(Cl)cc2Cl)c1-c1ccc(Cl)cc1 | inactive | -26.4% | 
CCOC(=O)OC(C)OC1=C(C(=O)Nc2ccccn2)N(C)S(=O)(=O)c2ccccc21 (stereo unspecified) | inactive |  | inactive
N#Cc1cc(NC(=O)C(=O)O)c(Cl)c(NC(=O)C(=O)O)c1 | inactive | 1.2% | 
C[C@]12CC[C@@H]3c4ccc(O)cc4CC[C@H]3[C@@H]1C[C@@H](O)[C@@H]2O | inactive | -20% and -12.5% | 
CCOC(=O)c1cccc(N)c1 | inactive | -8.06% | 
C[C@]12CC[C@@H]3c4ccc(O)cc4CC[C@H]3[C@@H]1CC[C@@H]2OC(=O)CCC1CCCC1 | inactive | -19.7% | 
COc1cc(NS(=O)(=O)c2ccc(N)cc2)nc(OC)n1 | inactive | 2.7% | 
CC1(C)O[C@@H]2C[C@H]3[C@@H]4CCC5=CC(=O)CC[C@]5(C)[C@@]4(F)[C@@H](O)C[C@]3(C)[C@]2(C(=O)CCl)O1 | inactive |  | inactive
CCc1cccc2c3c([nH]c12)C(CC)(CC(=O)O)OCC3 (stereo unspecified) | inactive |  | inactive
CC(=C(CCOC(=O)C(C)C)SSC(CCOC(=O)C(C)C)=C(C)N(C=O)Cc1cnc(C)nc1N)N(C=O)Cc1cnc(C)nc1N | inactive |  | inactive
CCOC(=O)c1c(N)sc2c1CCN(Cc1ccccc1)C2 | inactive |  | inactive
CN(CCCN1c2ccccc2CCc2ccccc21)CC(=O)c1ccc(Cl)cc1 | inactive | -5.87% | 
CCN(CC)C(=O)Nc1ccc(OCC(O)CNC(C)(C)C)c(C(C)=O)c1 (stereo unspecified) | inactive | -2.7% | 
CCn1c(=O)c2c(nc(C=Cc3ccc(OC)c(OC)c3)n2C)n(CC)c1=O | inactive |  | inactive
C[C@@H]1CCN(C(=O)[C@H](CCCN=C(N)N)NS(=O)(=O)c2cccc3c2NC[C@H](C)C3)[C@@H](C(=O)O)C1 | inactive | -11.8% | 
C/C=C/c1ccc(OC)cc1 | inactive |  | inactive
COc1ccc(CN(CCN(C)C)c2ccccn2)cc1 | inactive | -6.08% | 
CC(C)Cc1ccc(C(C)C(=O)OCc2ccccn2)cc1 (stereo unspecified) | inactive | -13.1% | 
CC(=O)[C@H]1CC[C@H]2[C@@H]3CC=C4C[C@@H](O)CC[C@]4(C)[C@H]3CC[C@]12C | inactive |  | inactive
